A selection: hits, their analogues and other compounds. The true share with any hit is near 1.6%.
CCHF vOTU inh: CCHFV vOTU protease inhibition; Pep-AMC fluorescence; inhibition, % at 11.5 µM; 370,000 tested, 0.55% active; AID 651958; in the data active means inhibition above about 30%; further: 0% = vehicle wells with enzyme and 100% = no enzyme wells
Sa ugtP lethal: growth inhibition of S. aureus ugtP deletion strain; growth inhibition, % (test concentration not listed); S. aureus RN4220 ugtP deletion, OD600 growth, 16 h; 330,000 tested, 0.54% active; in the data active means growth inhibition above about 68%;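 further: plate controls were untreated wells for no effect and antibiotic for full effect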
BJeLR viability: kills HRASV12-expressing BJeLR cells; inhibition, % (test concentration not listed); BJeLR (HRASV12) viability, CellTiter-Glo ATP luminescence, 48 h; 300,000 tested, 0.17% active; in the data active means inhibition above about 50%
Sa RN4220 lethal: S. aureus RN4220 growth inhibition | OD600, 16 h | inhibition, % (test concentration not listed) | AID 1259311 | 330,000 tested, 0.33% active; in the data active means inhibition above about 85%;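 further: plate controls were untreated cells for no effect and reference antibiotic for full effect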
PfHsp40 rescue: restores yeast growth despite PfHsp40 toxicity. S. cerevisiae expressing PfHsp40, growth rescue, ATP luminescence. growth rescue, % at 12.5 µM. 340,000 tested, 0.68% active; in the data active means growth rescue above about 28%, passing the limit was not always enough;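 further: yeast W303a lacking pdr1 and pdr3 grown in galactose medium; growth measured after three days at 30 °C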
* marks the source's active call; other numbers are inactive results; nt = not tested or not shown.

SMILES	CCHF vOTU inh	Sa ugtP lethal	BJeLR viability	Sa RN4220 lethal	PfHsp40 rescue
C(#Cc1ccccc1)C[N+]1(CC#Cc2cccc3ccccc23)CCCC1	21.9	98.5*	11.4	88.0	1.5
O=C(NN=Cc1oc(O)c2ccccc12)c1ccccc1	nt	2.7	nt	1.2	nt
O=[N+]([O-])c1ccccc1C=NN1CCN(c2ccccn2)CC1	nt	0.1	nt	2.8	nt
C=CCC(CC(=O)NCCO)C(=O)NC(C)COC(=O)C(CC=C)Cc1ccc(F)cc1 (stereo not drawn)	nt	6.0	nt	6.1	nt
O=C1C(=O)N(CCCN2CCOCC2)C(c2ccc(F)cc2)/C1=C(/O)c1ccccc1 (stereo not drawn)	7.4	-2.6	8.6	1.6	62.6*
CC(C)COc1ccc(C(=O)Nc2ccc([N+](=O)[O-])cc2)cc1	nt	2.6	2.2	-2.3	-1.2
CC(=NNc1ccc2nncn2n1)c1ccc(Cl)s1	nt	-1.0	nt	0.7	nt
Cc1[nH]nc(C(=O)NN=Cc2ccccc2Cl)c1N=NN(C)C	-7.6	nt	nt	nt	41.3*
O=C(c1ccc2c(c1)OCO2)[C@@H]1[C@@H]2C(=O)N(C3CCCCC3)C(=O)[C@@H]2C2c3ccccc3C=CN21 (stereo partly drawn)	7.3	-6.6	10.7	-16.2	-0.3
COC(=O)c1ccccc1NC(=O)N1c2ccccc2Sc2ccccc21	16.7	94.2*	-19.1	-7.7	-0.6
O=C(C=Cc1ccc(Cl)cc1Cl)NCCN1CCOCC1	nt	4.5	nt	-1.1	nt
OC1CCN(c2cc(-c3ccccc3)nc3cc(-c4ccc(F)cc4)nn23)CC1	-10.9	12.5	3.6	-1.8	0.7
COC(=O)c1cc(COc2ccc3oc(C)c(C(=O)OC(C)C)c3c2)c(C)o1	1.5	95.9*	-6.8	1.8	0.9
O=C(NN=Cc1ccccn1)c1cccc(S(=O)(=O)N2CCCC2)c1	nt	-3.8	nt	-3.7	nt
COC(=O)Cn1c(=NC(=O)c2ccc([N+](=O)[O-])s2)sc2cc(Br)ccc21	nt	96.6*	-3.0	99.3*	nt
COc1c(C(CC(C)C)OC(C)=O)ccc2c1C(=O)OCc1cc(C)cc(O)c1O2 (stereo not drawn)	20.5	-2.9	14.3	9.0	161.0*
CC1CCN(C2=C(NS(=O)(=O)c3ccc(Br)cc3)C(=O)c3ccccc3C2=O)CC1	14.4	-28.1	8.0	-12.9	2.0
Cc1ccc(NC(=S)N/N=C/c2c(Cl)cccc2Cl)c(C)c1	4.1	nt	53.1*	nt	1.4
O=C(N/N=C/c1cc(Br)ccc1O)c1ccccc1Cl	-0.1	nt	12.4	nt	465.8*
CCCCCCCCN1C(=O)[C@@H](CC(=O)N2CCCC2)C[C@@]2(C(=O)OC)C1=C[C@H](C(C)C)O[C@@H]2C1CC1	27.1	nt	nt	nt	nt
O=C(NCc1nc(-c2ccc(C(F)(F)F)cc2)no1)Nc1cc(Cl)cc(Cl)c1	-13.8	99.5*	-4.4	100.5*	1.5
Cc1ccc(NS(=O)(=O)c2ccc3c(c2)NC(=O)CCS3)c(Cl)c1	-11.0	89.8*	0.0	96.3*	0.2
COc1ccc(C2CC(=O)C=C(C#CC(C)(C)C)C2)cc1 (stereo not drawn)	nt	4.7	nt	1.8	nt
CCC(=O)NC(=S)Nc1ccc(NC(=O)COc2ccc(Cl)c(C)c2)cc1	13.7	-9.6	2.4	3.5	4.5
O=C(CCl)c1ccc2c(c1)CCN2C(=O)C1CCCCC1	-8.4	99.1*	29.8	98.2*	1.0
SMILES	CCHF vOTU inh	Sa ugtP lethal	BJeLR viability	Sa RN4220 lethal	PfHsp40 rescue
COc1ccc(Oc2coc3cc(OC(=O)/C=C/c4ccccc4)ccc3c2=O)cc1	-10.9	17.0	0.0	10.1	95.0*
COCc1nnc(NC(=O)c2ccc(S(=O)(=O)N3CCCc4ccccc43)cc2)o1	2.4	9.1	-6.7	29.0	-0.8
CCCCC1C2=C3C(CC(C(=O)OC)=CC(C(=O)OC)C3C(C)(C)C2=O)n2c(=O)n(-c3ccccc3)c(=O)n21 (stereo not drawn)	nt	0.6	nt	3.9	nt
O=C1c2ccccc2CCCC12N=NCC2c1cccc2ccccc12 (stereo not drawn)	0.7	4.7	-6.1	-15.0	108.6*
CCOC1OC(C(=O)N2CCN(Cc3ccc4c(c3)OCO4)CC2)=CC(c2coc3ccccc3c2=O)C1CCCO (stereo not drawn)	nt	-1.1	nt	2.2	nt
O=C(NN=Cc1ccccc1)c1[nH]c2ccc(Br)cc2c1-c1ccccc1	nt	-14.0	nt	-3.2	nt
CCn1c2ccc(C)cc2c2nc3cc(C(=O)O)ccc3nc21	-3.9	11.3	11.5	8.6	311.9*
Cc1nc(NN=Cc2ccc(O)cc2O)cc(N2CCOCC2)n1	nt	-4.1	nt	0.1	nt
O=C(O)c1ccn2c(C(=O)c3ccc(Cl)cc3)c(-c3ccccc3)cc2c1	12.3	nt	-2.0	nt	71.6*
C=CCn1c(Sc2ncc([N+](=O)[O-])s2)n[nH]c1=O	5.1	89.4*	6.1	26.6	0.4
O=Nc1c2cc(-c3ccccc3)[nH]nc-2c2ccccc12	7.9	-11.9	68.7*	15.5	0.2
O=C(NN=Cc1cc([N+](=O)[O-])cc([N+](=O)[O-])c1O)/C(=C\c1cccs1)NC(=O)c1ccccc1	nt	-3.3	nt	4.2	nt
Cc1cccc(N2C(=O)C(Oc3ccc(Cl)cc3Cl)C2C=O)c1C (stereo not drawn)	-2.3	nt	nt	nt	280.5*
COc1ccc(CNc2ncnc3sccc23)cc1	-13.3	-8.8	7.3	3.8	865.3*

Source: PubChem (several laboratories)
